# Assay results reported in PubChem BioAssay AID1159580 (chemical genetic matrix, 2015).
# Several values for one entry are separate records, joined by “and”; a condition that tells them apart may be missing. Equal values may be shown once. In all, about 5,500 compounds went through this assay and about 2,000 (36%) were called active. About 18% were inconclusive and are not listed. This is one part of the list. Values without a mark were called inactive. Rule as the data show it: active = normalized growth mostly below about 0.91 (no sharp cut-off); inconclusive = no clear call, values can overlap the other calls; inactive = mostly above about 0.92.
# Assay: chemical genetic growth profiling, strain panel (AID 1159580);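 also: tested at 20 µM; growth read once vehicle control cultures reached saturation at 30 °C; 1 = growth at the plate median or of vehicle wells; lower values mean less growth of the strain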
# Conditions: growth OD
compound,measurement,setting,value
CNCCC=C1c2ccccc2CCc2ccccc21,normalized growth,"S. cerevisiae deletion strains, locus YJR075W, strain HOC1, stronger effect = lower value",1.02 and 0.976
same,normalized growth,"S. cerevisiae deletion strains, locus YKL009W, strain mrt4, stronger effect = lower value",1.01
same,normalized growth,"S. cerevisiae deletion strains, locus YKL068W, stronger effect = lower value",1
same,normalized growth,"S. cerevisiae deletion strains, locus YKL085W, strain MDH1 (second series), stronger effect = lower value",1
same,normalized growth,"S. cerevisiae deletion strains, locus YKL085W, strain MDH1, stronger effect = lower value",1
same,normalized growth,"S. cerevisiae deletion strains, locus YKL160W, strain elf1, stronger effect = lower value",0.943
same,normalized growth,"S. cerevisiae deletion strains, locus YKL190W, strain CNB1, stronger effect = lower value",1.01
same,normalized growth,"S. cerevisiae deletion strains, locus YKR001C, strain vps1, stronger effect = lower value",1.06
same,normalized growth,"S. cerevisiae deletion strains, locus YKR026C, strain gcn3, stronger effect = lower value",0.975
same,normalized growth,"S. cerevisiae deletion strains, locus YKR091W, strain srl3, stronger effect = lower value",0.973
same,normalized growth,"S. cerevisiae deletion strains, locus YLL001W, strain dnm1, stronger effect = lower value",0.988
same,normalized growth,"S. cerevisiae deletion strains, locus YLL026W, stronger effect = lower value",0.978
same,normalized growth,"S. cerevisiae deletion strains, locus YLL041C, strain sdh2, stronger effect = lower value",0.985
same,normalized growth,"S. cerevisiae deletion strains, locus YLR027C, strain aat2, stronger effect = lower value",0.967
same,normalized growth,"S. cerevisiae deletion strains, locus YLR039C, strain RIC1, stronger effect = lower value",1.1
same,normalized growth,"S. cerevisiae deletion strains, locus YLR058C, strain SHM2, stronger effect = lower value",1.02
same,normalized growth,"S. cerevisiae deletion strains, locus YLR102C, strain apc9, stronger effect = lower value",1.01
same,normalized growth,"S. cerevisiae deletion strains, locus YLR113W, strain HOG1, stronger effect = lower value",1
same,normalized growth,"S. cerevisiae deletion strains, locus YLR221C, strain rsa3, stronger effect = lower value",0.991
same,normalized growth,"S. cerevisiae deletion strains, locus YLR258W, strain gsy2, stronger effect = lower value",0.957
same,normalized growth,"S. cerevisiae deletion strains, locus YLR262C, strain YPT6 (second series), stronger effect = lower value",1.01
same,normalized growth,"S. cerevisiae deletion strains, locus YLR262C, strain YPT6, stronger effect = lower value",1.13
same,normalized growth,"S. cerevisiae deletion strains, locus YLR268W, strain sec22, stronger effect = lower value",1.08
same,normalized growth,"S. cerevisiae deletion strains, locus YLR320W, strain mms22, stronger effect = lower value",0.967
same,normalized growth,"S. cerevisiae deletion strains, locus YLR330W, strain CHS5, stronger effect = lower value",1.01
same,normalized growth,"S. cerevisiae deletion strains, locus YLR342W, strain FKS1 (second series), stronger effect = lower value",0.977
same,normalized growth,"S. cerevisiae deletion strains, locus YLR342W, strain FKS1, stronger effect = lower value",0.91
same,normalized growth,"S. cerevisiae deletion strains, locus YLR357W, strain rsc2, stronger effect = lower value",0.956
same,normalized growth,"S. cerevisiae deletion strains, locus YLR370C, strain arc18, stronger effect = lower value",0.975
same,normalized growth,"S. cerevisiae deletion strains, locus YLR371W, strain rom2, stronger effect = lower value",1.02
same,normalized growth,"S. cerevisiae deletion strains, locus YLR384C, strain iki3, stronger effect = lower value",0.979
same,normalized growth,"S. cerevisiae deletion strains, locus YLR418C, strain cdc73, stronger effect = lower value",1.01
same,normalized growth,"S. cerevisiae deletion strains, locus YML016C, strain PPZ1, stronger effect = lower value",1.01
same,normalized growth,"S. cerevisiae deletion strains, locus YML032C, strain rad52, stronger effect = lower value",1.06
same,normalized growth,"S. cerevisiae deletion strains, locus YML120C, strain ndi1, stronger effect = lower value",0.986
same,normalized growth,"S. cerevisiae deletion strains, locus YML124C, strain tub3, stronger effect = lower value",1.01
same,normalized growth,"S. cerevisiae deletion strains, locus YMR058W, strain fet3, stronger effect = lower value",0.964
same,normalized growth,"S. cerevisiae deletion strains, locus YMR078C, strain ctf18, stronger effect = lower value",1.02
same,normalized growth,"S. cerevisiae deletion strains, locus YMR125W, strain sto1, stronger effect = lower value",0.933
same,normalized growth,"S. cerevisiae deletion strains, locus YMR129W, stronger effect = lower value",0.976
same,normalized growth,"S. cerevisiae deletion strains, locus YMR205C, strain PFK2, stronger effect = lower value",0.98
same,normalized growth,"S. cerevisiae deletion strains, locus YMR223W, strain ubp8, stronger effect = lower value",0.989
same,normalized growth,"S. cerevisiae deletion strains, locus YMR231W, strain pep5, stronger effect = lower value",0.974
same,normalized growth,"S. cerevisiae deletion strains, locus YMR263W, strain SAP30, stronger effect = lower value",1.01
same,normalized growth,"S. cerevisiae deletion strains, locus YMR307W, strain GAS1, stronger effect = lower value",1.02
same,normalized growth,"S. cerevisiae deletion strains, locus YNL067W, strain RPL9B, stronger effect = lower value",1.02
same,normalized growth,"S. cerevisiae deletion strains, locus YNL071W, strain lat1, stronger effect = lower value",0.987
same,normalized growth,"S. cerevisiae deletion strains, locus YNL128W, strain TEP1, stronger effect = lower value",1.01 and 1.07
same,normalized growth,"S. cerevisiae deletion strains, locus YNL153C, strain GIM3, stronger effect = lower value",1.02 and 0.984
same,normalized growth,"S. cerevisiae deletion strains, locus YNL175C, strain NOP13, stronger effect = lower value",1
same,normalized growth,"S. cerevisiae deletion strains, locus YNL183C, strain NPR1, stronger effect = lower value",0.938
same,normalized growth,"S. cerevisiae deletion strains, locus YNL197C, strain WHI3, stronger effect = lower value",1.01
same,normalized growth,"S. cerevisiae deletion strains, locus YNL209W, strain ssb2, stronger effect = lower value",0.984
same,normalized growth,"S. cerevisiae deletion strains, locus YNL224C, strain SQS1, stronger effect = lower value",1.02
same,normalized growth,"S. cerevisiae deletion strains, locus YNL233W, strain BNI4, stronger effect = lower value",1.01
same,normalized growth,"S. cerevisiae deletion strains, locus YNL248C, strain rpa49, stronger effect = lower value",0.952
same,normalized growth,"S. cerevisiae deletion strains, locus YNL250W, strain rad50, stronger effect = lower value",1.01
same,normalized growth,"S. cerevisiae deletion strains, locus YNL271C, strain bni1, stronger effect = lower value",1.01
same,normalized growth,"S. cerevisiae deletion strains, locus YNL298W, strain CLA4, stronger effect = lower value",1.02
same,normalized growth,"S. cerevisiae deletion strains, locus YNL307C, strain MCK1, stronger effect = lower value",1.01
same,normalized growth,"S. cerevisiae deletion strains, locus YNL322C, strain KRE1 (second series), stronger effect = lower value",0.98
same,normalized growth,"S. cerevisiae deletion strains, locus YNL322C, strain KRE1, stronger effect = lower value",1.01 and 0.982
same,normalized growth,"S. cerevisiae deletion strains, locus YNR049C, strain mso1, stronger effect = lower value",0.98
same,normalized growth,"S. cerevisiae deletion strains, locus YNR052C, strain pop2, stronger effect = lower value",1.02
same,normalized growth,"S. cerevisiae deletion strains, locus YOL006C, strain TOP1, stronger effect = lower value",0.969
same,normalized growth,"S. cerevisiae deletion strains, locus YOL012C, strain htz1",0.912
same,normalized growth,"S. cerevisiae deletion strains, locus YOL147C, strain pex11, stronger effect = lower value",1.02
same,normalized growth,"S. cerevisiae deletion strains, locus YOR001W, strain rrp6, stronger effect = lower value",0.988
same,normalized growth,"S. cerevisiae deletion strains, locus YOR061W, strain CKA2, stronger effect = lower value",1.01
same,normalized growth,"S. cerevisiae deletion strains, locus YOR069W, strain VPS5, stronger effect = lower value",1.01
same,normalized growth,"S. cerevisiae deletion strains, locus YOR070C, strain gyp1, stronger effect = lower value",0.978
same,normalized growth,"S. cerevisiae deletion strains, locus YOR080W, strain dia2, stronger effect = lower value",0.967
same,normalized growth,"S. cerevisiae deletion strains, locus YOR083W, strain WHI5 (second series), stronger effect = lower value",1.01
same,normalized growth,"S. cerevisiae deletion strains, locus YOR083W, strain WHI5, stronger effect = lower value",0.898
same,normalized growth,"S. cerevisiae deletion strains, locus YOR106W, strain vam3, stronger effect = lower value",0.949
same,normalized growth,"S. cerevisiae deletion strains, locus YOR136W, strain idh2, stronger effect = lower value",1.01
same,normalized growth,"S. cerevisiae deletion strains, locus YOR144C, strain elg1, stronger effect = lower value",1.03
same,normalized growth,"S. cerevisiae deletion strains, locus YOR184W, strain ser1, stronger effect = lower value",1.04
same,normalized growth,"S. cerevisiae deletion strains, locus YOR231W, strain MKK1, stronger effect = lower value",1.01
same,normalized growth,"S. cerevisiae deletion strains, locus YOR265W, strain rbl2, stronger effect = lower value",0.989
same,normalized growth,"S. cerevisiae deletion strains, locus YOR270C, strain vph1, stronger effect = lower value",0.731 (active)
same,normalized growth,"S. cerevisiae deletion strains, locus YOR290C, strain snf2, stronger effect = lower value",0.928
same,normalized growth,"S. cerevisiae deletion strains, locus YOR316C, strain cot1, stronger effect = lower value",1.02
same,normalized growth,"S. cerevisiae deletion strains, locus YPL051W, strain arl3, stronger effect = lower value",0.956
same,normalized growth,"S. cerevisiae deletion strains, locus YPL055C, strain LGE1, stronger effect = lower value",1.05 and 0.967
same,normalized growth,"S. cerevisiae deletion strains, locus YPL078C, strain atp4, stronger effect = lower value",0.959
same,normalized growth,"S. cerevisiae deletion strains, locus YPL106C, strain sse1, stronger effect = lower value",0.983
same,normalized growth,"S. cerevisiae deletion strains, locus YPL240C, strain hsp82, stronger effect = lower value",1
same,normalized growth,"S. cerevisiae deletion strains, locus YPL241C, strain CIN2, stronger effect = lower value",1.01
same,normalized growth,"S. cerevisiae deletion strains, locus YPL256C, strain CLN2, stronger effect = lower value",0.962
same,normalized growth,"S. cerevisiae deletion strains, locus YPR119W, strain clb2, stronger effect = lower value",1.01
same,normalized growth,"S. cerevisiae deletion strains, locus YPR141C, strain kar3, stronger effect = lower value",1.01
same,normalized growth,"S. cerevisiae deletion strains, locus YPR163C, strain tif3, stronger effect = lower value",1.03
same,normalized growth,"S. cerevisiae deletion strains, locus YPR167C, strain met16, stronger effect = lower value",1.02
same,normalized growth,"S. cerevisiae deletion strains, strain wtn01, stronger effect = lower value",1.05
same,normalized growth,"S. cerevisiae strains, strain wild type, stronger effect = lower value",1.01
